Screening results: PubChem, National Center for Advancing Translational Sciences (NCATS)
Only some compounds are listed: those with a hit (about 18% of all), similar ones and a draw of the others.
TDP1 cell noCPT: qHTS for Inhibitors of human tyrosyl-DNA phosphodiesterase 1 (TDP1): qHTS in cells in absence of CPT | DT40 Tdp1-/- hTDP1 cells, no CPT, ATP luminescence, 48 h | Potency, µM (titrated, usually from 46.2 µM), for the others: top-dose activity change, negative = growth inhibition, hits mostly inhibitors | 15% of 420,000 active; also: potency is read from the fitted curve at half-maximal effect; % is scaled to controls: 0 for no effect and ±100 for the full control effect; nearly all actives have a fitted effect of over 55% in size
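Camptothecin absent (DMSO only). Human TDP1-complemented DT40 knockout cells, 400 cells/well, 37 °C for minimum 48 hr; ATP measured via CellTiter-Glo, 30 min dark incubation, luminescence.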
HepG2 tox: counter-screen for TGF-b inhibitors: cytotoxicity in HepG2 cells | HepG2 CAGA-GFP viability, ATP luminescence, 18 h | AID 588856 | 0.76% of 410,000 active | Potency, µM (top dose mostly 46.1 µM), without a hit: at the top dose activity change, negative = cytotoxicity, hits mostly cytotoxic; also: potency is read from the fitted curve at half-maximal effect
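CellTiter-Glo luminescence gave cytotoxicity after 18 hours at 37 degrees C. The cells were HepG2 CAGA-GFP in 1% FBS DMEM, stimulated with 500 pg/mL TGF-beta after compound addition. %Activity was normalised to no-cell wells (complete cell-killing) and DMSO (no toxicity), and curves were fitted and classified.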
IL1B secr inh: blocks inflammasome-driven IL-1 beta release | THP-1 LPS/ATP IL-1B secretion, AlphaLISA, 16 h; stronger effect = lower value | 4.7% of 360,000 active | activity change, % at 57.5 µM; in the data active = activity change below about -50%; inconclusive = mostly about -30% to -49%; also: % is scaled to controls: 0 for no effect and ±100 for the full control effect
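THP-1 cells pretreated 1 hr with compounds (up to 57.5 uM final), then stimulated with LPS (250 ng/mL final) plus ATP (1.25 mM final); secreted IL-1B measured by AlphaLISA after 16 hr, decreased signal indicating inhibition.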
TDP1 block: TDP1 (human) enzyme inhibition. Q9NUW8. recombinant TDP1, AlphaScreen DNA substrate cleavage. Potency, µM (doses to about 130 µM), for inactives: at the top dose activity change, negative = inhibition, usual class: inhibitors. 0.28% of 350,000 active; also: potency is read from the fitted curve at half-maximal effect; % is scaled to controls: 0 for no effect and ±100 for the full control effect; nearly all actives have a fitted effect of over 40% in size
Target sequence (Q9NUW8 whole entry, looked up): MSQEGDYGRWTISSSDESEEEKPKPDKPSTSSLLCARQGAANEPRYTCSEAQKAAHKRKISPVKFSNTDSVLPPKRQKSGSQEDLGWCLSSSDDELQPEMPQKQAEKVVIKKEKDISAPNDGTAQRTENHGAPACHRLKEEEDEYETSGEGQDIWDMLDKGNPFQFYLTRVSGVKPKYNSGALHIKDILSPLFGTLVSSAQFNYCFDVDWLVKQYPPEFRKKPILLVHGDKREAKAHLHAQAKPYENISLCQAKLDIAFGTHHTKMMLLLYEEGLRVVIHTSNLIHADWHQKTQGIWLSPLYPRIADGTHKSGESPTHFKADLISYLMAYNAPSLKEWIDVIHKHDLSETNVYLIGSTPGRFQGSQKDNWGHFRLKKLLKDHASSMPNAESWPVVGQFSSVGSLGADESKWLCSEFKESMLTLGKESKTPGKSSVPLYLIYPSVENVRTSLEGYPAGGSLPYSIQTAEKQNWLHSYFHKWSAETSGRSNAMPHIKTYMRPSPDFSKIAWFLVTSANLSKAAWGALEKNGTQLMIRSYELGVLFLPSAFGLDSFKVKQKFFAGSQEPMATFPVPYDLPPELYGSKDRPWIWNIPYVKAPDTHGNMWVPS
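Compounds were preincubated with Tdp1 (1 nM final) for 15 min at room temperature before substrate (15 nM final) started a 5 min reaction; beads (10 ug/ml final) were then added for 10 min before AlphaScreen detection.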
DT40 TDP1 CPT: DT40-hTDP1 cell growth loss with CPT; AID 686979; 12% of 420,000 active; chicken DT40 Tdp1-/-;hTDP1 cells + 20 nM CPT, ATP luminescence, 48 h; Potency, µM (series often up to 46.2 µM), for inactives: top-dose activity change, negative = growth inhibition, most hits filed as inhibitors; also: potency is read from the fitted curve at half-maximal effect; % is scaled to controls: 0 for no effect and ±100 for the full control effect; nearly all actives have a fitted effect of over 55% in size
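Chicken DT40 Tdp1-/- cells stably complemented with human TDP1 were seeded at 400 cells/well in medium containing 20 nM camptothecin, exposed to pin-transferred compounds, and grown at 37 °C for at least 48 hr. Viability was read as ATP luminescence.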
TGFb SMAD3 inh: inhibitors of TGF-b signaling; 1.2% of 410,000 active; Potency, µM (top dose mostly 46.1 µM), for inactives: top-dose activity, negative = inhibition, most hits filed as inhibitors; AID 588855; HepG2 CAGA-GFP TGF-b/SMAD3 reporter, GFP fluorescence, 18 h; TGF-beta stimulated, 500 pg/mL final; also: potency is read from the fitted curve at half-maximal effect; % is scaled to controls: 0 for no effect and ±100 for the full control effect; nearly all actives have a fitted effect of over 65% in size
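Inhibition of TGF-beta-driven CAGA-GFP reporter expression in HEPG2 cells is measured by cellular GFP fluorescence after 18 h stimulation with 500 pg/mL recombinant TGF-beta in 1% FBS medium at 37 degrees C.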
* marks the source's active call; other numbers are inactive results; ? = inconclusive; nt = no result shown; [ ] = remark or other dose. Unless noted, calls follow the shape of the dose curve; as a rule, active = well fitted curve in the direction sought with a large enough effect; inconclusive = small, poorly fitted or top-dose-only effect, or another doubt; inactive = no such curve, though single readings can be large; an effect the other way counts as inactive or inconclusive.

SMILES | TDP1 cell noCPT | HepG2 tox | IL1B secr inh | TDP1 block | DT40 TDP1 CPT | TGFb SMAD3 inh
CCOc1cc(CNC(=O)C2COc3ccccc3C2)cc(OCC)c1OCC (configuration not stated) | ? | 2% | nt | 5% | 15µM* | -28%
CCOc1ccc(-c2nc(C#N)c(N3CCN(Cc4ccccc4)CC3)o2)cc1 | 12µM* | -3% | -5 | 8% | ? | 3%
O=C1Cc2ccccc2C(=O)N1c1cccc(Cl)c1 | -29% | 3% | 12 | nt | -27% | -20%
CCn1c2ccc(F)cc2c2nnc(NN)nc21 | 16µM* | -6% | 16 | 0% | ? | ?
COc1ccc(C2=NN(CCC(=O)NCCc3ccccc3)C(=O)CC2)cc1 | -12% | -13% | nt | 2% | -24% | -28%
CN=c1scc(-c2ccco2)n1/N=C/c1ccc(O)c(O)c1 | 9.2µM* | -23% | 47 | 8% | 4.6µM* | -10%
COc1cc(CNCCc2ccccc2)ccc1OCc1ccc(Cl)nc1 | ? | -41% | -52* | 4% | ? | -18%
COc1ccccc1C(=O)COC(=O)CNS(=O)(=O)c1ccc(C)c(C)c1 | -5% | -2% | 5 | 7%[0.505 µM] | 8% | -1%
C[C@@]12C(=O)Nc3ccc(F)cc3C(=O)N1[C@H]1c3cc(Cl)ccc3OC[C@@H]1[C@@H]2c1ccccc1 | ? | -36% | ? | 0% | ? | ?
CCN1C(C)=C(C(=O)OC)C(c2ccccc2)N2C(=O)[C@](O)(C(=O)OC)CC(C#N)=C12 (some centres not stated) | nt | nt | nt | 11%[21 µM] | nt | nt
Cc1cccc(N2CCN(C(=O)c3ccc4c(c3)N(Cc3cccc(Cl)c3)C(=O)c3ccccc3S4=O)CC2)c1C (configuration not stated) | 5.2µM* | -5% | nt | 4% | 3.7µM* | ?
CN1CC(=O)N(CC(=O)Nc2ccc(OC(F)(F)F)cc2)c2ccccc2C1=O | -21% | -4% | nt | 0% | 0% | 4%
CN(Cc1ccccc1)C(=O)c1ccc(Nc2nc(C(N)Cc3ccc(C(F)(F)F)cc3)cs2)nc1 (configuration not stated) | 12µM* | 10µM* | -105* | nt | 12µM* | ?
CCN(CC)CCn1c(=N)n(CC(=O)c2ccc(Br)s2)c2ccccc21 | 7.3µM* | -149% | nt | 0% | 5.8µM* | ?
COc1ccc(Br)cc1CNC(=O)Cn1c(=O)c2cccn2c2ccc(F)cc21 | 13µM* | -11% | nt | -4% | 4.6µM* | ?
COCCn1c(C)cc(C(=O)CSc2nc(C)nc3sc4c(c23)CCC4)c1C | 21µM* | -11% | 22 | nt | 16µM* | -13%
O=C(CCC(=O)Nc1cccnc1)Nc1cccnc1 | -1% | 0% | -1 | nt | 7% | 6%
CCOc1ccccc1NC(=O)CC1C(=O)NCCN1C(=O)c1ccc(F)cc1 (configuration not stated) | 5% | 1% | nt | 2% | -6% | 45%
COc1ccc(OCC(O)CNCc2ccco2)cc1 (configuration not stated) | 1% | 12% | -19 | 0% | 1% | 0%
Cc1ccc(C)c(N2CCN(C(=O)c3cc4sccc4n3C)CC2)c1 | ? | -7% | -16 | 6% | ? | ?
CCN1/C(=C2\SC(=S)N(Cc3ccccc3)C2=O)Sc2ccccc21 | ? | 6% | -3 | 0% | -23% | -6%
CCOc1ccc2cc(C3CC(c4ccco4)=NN3S(C)(=O)=O)c(Cl)nc2c1 (configuration not stated) | ? | 0% | -60* | 3% | ? | 3%
O=c1ccc2ccccc2n1Cc1cccc(F)c1 | ? | -65% | 11 | nt | -19% | -19%
CC(=O)c1ccc(N2CCN(S(=O)(=O)c3cc(-c4noc(C)n4)ccc3C)CC2)cc1 | 2% | 2% | nt | 1% | ? | -1%
N#CC1=C(N)OC2=C(CCc3ccccc32)C1c1ccccc1 (configuration not stated) | 0.92µM* | -104% | 13 | 3% | 0.82µM* | ?
SMILES | TDP1 cell noCPT | HepG2 tox | IL1B secr inh | TDP1 block | DT40 TDP1 CPT | TGFb SMAD3 inh
CCCCn1cnc2c(SCc3ccc([N+](=O)[O-])cc3)nc(N)nc21 | ? | -2% | 0 | nt | 15µM* | 5%
Cc1ccc(-c2csc(NC(=O)C[n+]3cc(-c4ccccc4)n4c3CCC4)n2)cc1 | 18µM* | -10% | -87* | nt | 21µM* | 22µM*
NC(=S)NN=C(c1ccc(Br)cc1)C1CC1 | ? | -74% | -76* | nt | ? | ?
CCOC(=O)C1CC(c2ccccc2)=NN1c1ccccc1 (configuration not stated) | ? | 9% | 15 | nt | ? | 4%
CC1=NNC(=O)/C1=C\c1cn(-c2ccccc2)nc1-c1ccc(F)cc1 | 1.5µM* | -84% | -100* | -4% | 3.7µM* | 4µM*
CCC(=O)[C@]12O[C@@]3(C4C(=O)OCCC41)N(Cc1ccccc1)C(C)=C(C(=O)OC)C(c1ccccc1)N3C2=O (some centres not stated) | nt | nt | nt | 7%[21 µM] | nt | nt
CCN1C(=O)/C(=C2/C=Cc3cc(C)ccc3N2CC)N(C)C1=S | 21µM* | 4% | ? | 7% | 23µM* | -5%
Cc1ccc(C(=O)NC(=S)N2CCN(C(=O)OC(C)(C)C)CC2)cc1Br | 13µM* | 0% | 0 | -2% | 18µM* | ?
COc1cccc(-c2nn3c(=O)cc(CN4CCN(S(=O)(=O)c5ccc(C)cc5)CC4)nc3s2)c1 | -3% | 2% | nt | 5% | -1% | -7%
COc1ccc(N(CC(=O)Nc2cccnc2)S(=O)(=O)c2ccccc2)cc1Cl | ? | 1% | -1 | nt | -25% | -4%
c1ccc(-c2nnc(SCc3nc4ccccc4[nH]3)n2Cc2ccco2)cc1 | -21% | -18% | -3 | 8% | -18% | -4%
COC(=O)c1ccc2nc(-c3ccc(Cl)cc3)c(CC3CCCCC3)n2c1 | 4.1µM* | nt | 53 | nt | 8.2µM* | nt
CCOC(=O)[C@]12CCCC=C1N(Cc1ccc3c(c1)OCO3)C(=O)[C@H](CC(=O)NCCCOC)C2 | -27% | nt | 10 | nt | -28% | nt
Nc1nc(N)c2ncn(C3C=CC(CO)C3)c2n1 (configuration not stated) | 9.2µM* | -17% | 16 | nt | 6.5µM* | 4%
Cc1nc2ccc(C(=O)NCC3CCC4(CCN(Cc5cccnc5)CC4)O3)cc2nc1C (configuration not stated) | -26% | nt | nt | nt | -6%[9.04 µM] | nt
N#C/C(=C\c1ccc(-c2ccc(C(=O)O)cc2)o1)C(=O)Nc1ccc(F)cc1 | 12µM* | 3% | -9 | nt | ? | 5%
